From PubChem BioAssay AID1376 (SRMLSC, 2008) come the findings set out here.

Screen size: about 220,000 compounds; about 530 (0.24%) were called active. No stated cut-off is given here; in the data, active means inhibition above about 13%; inconclusive means no clear call, values can overlap the other calls; inactive means below that. Shown is part of a subset that was picked to be rich in actives. Measured potencies and affinities stand elsewhere.

Sequence of Bifunctional protein GlmU (Mycobacterium tuberculosis (strain ATCC 25618 / H37Rv)) (P9WMN3 whole entry, looked up): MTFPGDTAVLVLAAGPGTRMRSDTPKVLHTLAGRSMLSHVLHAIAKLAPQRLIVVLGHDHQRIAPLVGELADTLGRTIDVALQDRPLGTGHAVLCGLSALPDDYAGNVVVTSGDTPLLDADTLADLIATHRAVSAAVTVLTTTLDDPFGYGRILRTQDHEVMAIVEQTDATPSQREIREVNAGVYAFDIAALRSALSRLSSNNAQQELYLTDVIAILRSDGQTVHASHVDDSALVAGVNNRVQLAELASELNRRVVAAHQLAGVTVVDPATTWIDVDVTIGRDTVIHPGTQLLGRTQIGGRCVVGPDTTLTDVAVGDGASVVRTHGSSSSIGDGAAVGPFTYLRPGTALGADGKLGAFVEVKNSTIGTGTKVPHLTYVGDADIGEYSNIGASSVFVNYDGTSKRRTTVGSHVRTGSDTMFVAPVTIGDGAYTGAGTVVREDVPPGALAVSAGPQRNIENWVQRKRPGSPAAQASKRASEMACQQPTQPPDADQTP

The assay has as its target Bifunctional protein GlmU (Mycobacterium tuberculosis (strain ATCC 25618 / H37Rv)) (UniProt P9WMN3). Put plainly: inhibition of mycobacterial GlmU enzyme – biochemical, glucosamine-1-phosphate acetyltransferase (AID 1376).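 Further: 0% = complete reaction with vehicle and 100% = reaction without substrate.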 The following applies: M. tuberculosis GlmU acetyltransferase enzyme assay; hits give high values;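 tested at 30 µM in the primary screen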.
For orientation: inhibition means the relative decrease from the control value, in per cent. With `CC(=O)n1cc(/C=N/NC(N)=S)c2ccccc21`, the inhibition is -6.26% (inactive).

Take `CN(C)S(=O)(=O)c1cccc(NC(=S)N/N=C/c2cc(Br)ccc2O)c1`: the inhibition is -0.84% (inactive).

As to `CCCNC(=O)Nc1ccsc1C(=O)OC`, the inhibition is -1.89% (inactive).

For `Cc1ccccc1S(=O)(=O)NC1OC(=O)C(Cl)=C1Cl` (centres undefined), the inhibition was 9.45% (inactive).

Turning to `Cc1cc(C)c2c(=O)n(CC(=O)Nc3ccc(Cl)cc3)sc2n1`, the inhibition was 13% (active).

As to `CCCNC(=O)Cn1sc2nc(C)cc(C)c2c1=O`, the inhibition is 9.09% (inactive).

In the case of `CC(=O)Nc1ccc(S(=O)(=O)N(C)c2ccccc2)cc1`, the inhibition is -1.32% (inactive).

With `CCCCCCNCc1c(F)cccc1Cl`, the inhibition was -1.27% (inactive).

Regarding `Cc1cccc(N=C2NC(=O)/C(=C/C=C/c3ccco3)S2)c1C`, the inhibition is -4.23% (inactive).

With `CN1CCSc2ccc(C(=O)Nc3cc(F)ccc3F)cc21`, the inhibition is -5.68% (inactive).

In the case of `O=c1oc2cc(O)c(Cl)cc2c2ccccc12`, the inhibition was 2.71% (inactive).

Take `CC(=O)N1CCCSC1=Nc1ccccc1`: the inhibition was 1.84% (inactive).

For `CC1(C)C(=O)OC(c2ccccc2)C2(CCCC2)C1=O` (centres undefined), the inhibition is -6.73% (inactive).

On to `CCCCC(=O)Nc1ccc(C(=O)Nc2ccc(S(=O)(=O)Nc3ccc(C)cc3)cc2)cc1`, for which the inhibition was 3.43% (inactive).

Take `O=C(O)c1cccc(-n2cccc2/C=C2/NC(=O)N(c3cccc(Cl)c3)C2=O)c1`: the inhibition is 2.42% (inactive).

For `CCOC(=O)N1CCC(N(CCN(C)C)C(=S)Nc2ccccc2Cl)CC1`, the inhibition is 0.75% (inactive).

With `CCn1ncc(Br)c1C(=O)Nc1ccn(C23CC4CC(CC(C4)C2)C3)n1`, the inhibition was -4.08% (inactive).

Consider `CC1=NOC(=O)/C1=C\c1ccc(-c2ccc(Cl)c(C(=O)O)c2)o1`, for which the inhibition is 19.4% (inactive).

Regarding `COc1ccc(OC)c2c1C(=O)c1ccccc1C2=O`, the inhibition is 1.18% (inactive).

With `O=c1cc(O)c2c(=O)n(-c3ccccc3)c3c(c2o1)CCCCCC3`, the inhibition is 0.45% (inactive).

Take `CCn1c(C)cc(/C=C2/SC(=S)NC2=O)c1C`: the inhibition is 1.44% (inactive).

Regarding `CN(C)/C=C(\C#N)C(=O)Nc1ccc(O)cc1F`, the inhibition was -2.68% (inactive).

`O=C(NC12CC3CC(CC(C3)C1)C2)c1ccccc1`: the inhibition is -3.83% (inactive).

Turning to `O=C(NCCCN1CCCCCC1)c1ccc2c(Cl)c3c(nc2c1)CCCC3`, the inhibition was -1.55% (inactive).

Consider `COc1ccc(/C=N/n2c(-c3cc(C)[nH]n3)n[nH]c2=S)cc1OC`, for which the inhibition is 5.27% (inactive).

For `Cc1cc(NC(=O)CCCn2nc([N+](=O)[O-])cc2C)no1`, the inhibition is 0.02% (inactive).

In the case of `COc1ccccc1Cn1c(=S)[nH]c2cc(C(=O)NCc3cccnc3)ccc2c1=O`, the inhibition was -2.96% (inactive).

For `O=C(O)c1cccc(-n2cccc2/C=C2\NC(=O)N(Cc3ccc(F)cc3)C2=O)c1`, the inhibition was 13.9% (active).

With `CC(=O)c1c(C)[nH]c(C(=O)COC(=O)CCCOc2ccccc2)c1C`, the inhibition is 7.27% (inactive).

For the compound `O=C(O)c1cccc(NC(CNS(=O)(=O)c2ccc(Cl)cc2)c2ccccc2)c1` (centres undefined), the inhibition was 3.6% (inactive).

Consider `N#CC(c1nc2ccccc2nc1OCCO)S(=O)(=O)c1ccccc1` (centres undefined), for which the inhibition is 12.9% (active).

`O=c1cc[nH]c2c(Cl)cccc12`: the inhibition was 17.7% (active).

For `COCCNC(=O)[C@H]1C[C@@H]1[C@H](NP(=O)(c1ccccc1)c1ccccc1)c1ccccc1`, the inhibition was 0.38% (inactive).

In the case of `O=C1NC(=O)N(c2ccccc2)C(=O)/C1=C\c1ccc([N+](=O)[O-])o1`, the inhibition was 16.7% (inactive).

Consider `CC1=C(C(=O)Nc2ccccc2)C(c2cccs2)n2nnnc2N1` (centres undefined), for which the inhibition is -3.97% (inactive).

As for `COCCCNc1ncnc2nc[nH]c12`, the inhibition is -2.31% (inactive).

On to `O=C(COC(=O)c1ccc(S(=O)(=O)N2CCCC2)cc1)Nc1ccc(N2CCOCC2)cc1`, for which the inhibition is -1.26% (inactive).

In the case of `Cc1ccc2c(c1C)NC(C(=O)O)C1CC=CC21` (centres undefined), the inhibition was 13.2% (active).

Consider `Cc1cc(N2CCN(C(=O)c3ccco3)CC2)n2nc(C)c(-c3ccccc3)c2n1`, for which the inhibition was 3.95% (inactive).

In the case of `O=C1NC(=O)/C(=C\c2ccc(O)cc2O)S1`, the inhibition is 12.9% (active).

Turning to `COc1cc(OC)c(-c2c3cc(O)c(=O)cc-3oc3cc(O)c(O)cc23)cc1OC`, the inhibition was 8.01% (inactive).

In the case of `O=C(Nc1ccccc1)c1ccc2nsnc2c1`, the inhibition is 19.3% (active).

Turning to `CCOc1ccc(/C=N/Nc2nc(=O)[nH]nc2C)cc1OC`, the inhibition is 2.62% (inactive).

As to `O=C(c1cc(-c2ccc(Cl)cc2)on1)N1CCOCC1`, the inhibition is 3.17% (inactive).

As for `O=C(O)C(c1ccccc1)C(c1ccccc1)c1ccccc1` (centres undefined), the inhibition was 2.54% (inactive).

As to `COC(=O)c1sc(N2C(=O)C(=O)/C(=C(/O)c3ccc(C)cc3)C2c2ccco2)nc1C` (centres undefined), the inhibition is -0.75% (inactive).

Take `CCc1ccc(CN(C)CCc2ccccn2)cc1`: the inhibition was 1.82% (inactive).

For the compound `N#C/C(=C/c1ccc(-c2ccc(S(N)(=O)=O)cc2)o1)c1nc2ccccc2s1`, the inhibition was 6.34% (inactive).

For the compound `Cn1nc(-c2ccccc2)c(C(=O)NC(C(=O)O)c2ccccc2)c1Cl` (centres undefined), the inhibition was 1.91% (inactive).

As to `CC(=O)c1ccc(S(=O)(=O)N2CCN(C(=O)/C=C/c3ccc4ccccc4n3)CC2)cc1`, the inhibition was 14.1% (active).

As to `S=c1nc(C2CCCCC2)[nH][nH]1`, the inhibition was 14% (active).

In the case of `O=c1ccnc2n1COCS2`, the inhibition is -2.85% (inactive).

As for `Cc1nc2ccccc2cc1C(=O)N/N=C/c1cccc([N+](=O)[O-])c1`, the inhibition is 1.15% (inactive).

For the compound `O=C(c1nnsc1S(=O)(=O)c1ccc(Cl)cc1)N1CCOCC1`, the inhibition is 0.93% (inactive).

Take `Cc1cc(C)c(C(=O)COC(=O)c2cc([N+](=O)[O-])ccc2NCCO)cc1C`: the inhibition is 0.91% (inactive).

On to `CCn1c(SCC(=O)N/N=C/C=C/c2ccco2)nc2ccccc21`, for which the inhibition is -1.16% (inactive).

As to `O=C(O)c1cc2sccc2s1`, the inhibition was 1.23% (inactive).

Regarding `Cc1cc2nc(-c3ccc(SCc4ccc(C(=O)O)cc4)nc3)[nH]c2cc1C`, the inhibition is 13.2% (active).

Regarding `c1ccc(CSc2nnc(-c3cccs3)n2Cc2ccco2)cc1`, the inhibition was -1.39% (inactive).

As to `Cc1ccc(/C=N\NC(=O)C2CC(=O)N(c3ccccc3)C2)o1` (centres undefined), the inhibition is 3.39% (inactive).

On to `Cc1noc(NS(=O)(=O)c2ccc(N/C=C/C(=O)c3ccc(F)cc3)cc2)c1C`, for which the inhibition is 3.6% (inactive).

For `CCOc1ccc(C(=O)SC2=NCCS2)cc1`, the inhibition is 8.72% (inactive).

As to `O=C(O)C(Cc1cc(Cl)ccc1Cl)Sc1nc2ccccc2[nH]1` (centres undefined), the inhibition is -6.33% (inactive).

As for `Cc1nc2c(c(=O)[nH]1)C(c1ccccc1Cl)c1c(c3ccccc3oc1=O)O2` (centres undefined), the inhibition is 2.13% (inactive).

For `CCOc1ccc(/C=C(\C#N)C(=O)Nc2cccnc2)cc1`, the inhibition is -3.21% (inactive).

In the case of `O=C(O)c1cccc(NN=C2c3ccccc3-c3ccccc32)c1`, the inhibition is 1.86% (inactive).

`Cc1ccc(C)c(/C(O)=C2\C(=O)C(=O)N(CCCn3ccnc3)C2c2ccncc2)c1` (centres undefined): the inhibition is -3.1% (inactive).

In the case of `O=C(CCN1C(=O)c2ccccc2C1=O)NC(=S)Nc1ccccc1Cl`, the inhibition was -2.84% (inactive).

`COc1ccc(-c2nnc(SCC(=O)NCc3ccco3)n2C)cc1`: the inhibition was 3.67% (inactive).

`Cc1ccc(C(=O)COC(=O)CNS(=O)(=O)c2ccccc2)cc1[N+](=O)[O-]`: the inhibition is -0.84% (inactive).

Consider `OCCN1CCN(C(c2cccs2)c2ccc3cccnc3c2O)CC1` (centres undefined), for which the inhibition was 17.8% (active).

As to `C/C(=N\OCc1ccc(C#N)cc1)c1ccccc1`, the inhibition is 2.31% (inactive).

`COC(C(=O)NCc1ccc(C)cc1)c1ccccc1` (centres undefined): the inhibition was -0.55% (inactive).

With `C=CCn1c(O)c(C=NCCN2CCOCC2)c(=O)[nH]c1=S`, the inhibition was -1.69% (inactive).

Take `CCc1ccc2oc(C(=O)Nc3ccc(S(N)(=O)=O)cc3)c(C)c2c1`: the inhibition is 1.87% (inactive).

On to `Cc1c(N=Nc2c(-c3ccc([N+](=O)[O-])cc3)[nH]n(C(N)=S)c2=O)cccc1[N+](=O)[O-]`, for which the inhibition was 14.5% (active).

As for `COC(=O)c1ccccc1CCC(C)=O`, the inhibition is -1.25% (inactive).

As for `O=C(Nc1ccc(O)cc1C(=O)O)c1ccc2c(c1)C(=O)N(Cc1ccco1)C2=O`, the inhibition is 4.38% (inactive).

Regarding `Cc1cccc(NC(=S)NCc2cccn2C)c1`, the inhibition is 4.86% (inactive).

Take `O=C1NC(=O)N(Cc2ccc(F)cc2)C(=O)/C1=C/c1cccs1`: the inhibition was -2.44% (inactive).

Consider `O=C1S/C(=C\C=C\c2ccco2)C(=O)N1c1ccccc1`, for which the inhibition is 6.89% (inactive).

Regarding `Cc1cc(N2CCOCC2)ccc1/C=C1/SC(=O)NC1=O`, the inhibition is -0.05% (inactive).

`O=C1CC(c2ccccc2)Cc2nc3nc(C(F)(F)F)nn3cc21` (centres undefined): the inhibition is 2.78% (inactive).

Turning to `Cc1ccc(NC(=O)CN2C(=O)S/C(=C\c3ccc(-c4cccc(C(=O)O)c4C)o3)C2=O)cc1`, the inhibition is 3.05% (inactive).

Take `COc1cc(/C=N/NC(=O)c2cccnc2)ccc1OS(=O)(=O)c1cc(C)ccc1C`: the inhibition is -3.66% (inactive).

For `O=c1c2c([nH]c3ccccc13)CCCC2`, the inhibition is 1.46% (inactive).

Regarding `COc1ccc(/C=N\NC(=O)c2cccc([N+](=O)[O-])c2)cc1Cn1cc([N+](=O)[O-])cn1`, the inhibition was -3.48% (inactive).

As for `O=C(O)CN1C(=O)/C(=C/c2ccc(SCc3ccccc3)o2)SC1=S`, the inhibition was 18.9% (inactive).

As to `CCCn1c(SCC(=O)Nc2ccc(OCC)cc2)nnc1C(C)C`, the inhibition is 2.8% (inactive).

As to `COc1ccc(Cl)cc1S(=O)(=O)NC1CC(C)(C)NC(C)(C)C1`, the inhibition is 4.3% (inactive).

Take `Clc1ccc(-c2csc(Nc3cccnc3)n2)cc1`: the inhibition is -1.87% (inactive).

Take `COc1nc(-c2ccccc2)ccc1-c1noc(-c2cccs2)n1`: the inhibition was -3.99% (inactive).

For the compound `COc1cccc(N2CCN(C(=O)NC3CCCCC3)CC2)c1`, the inhibition was -5.07% (inactive).

For `O=C(NCc1ccncc1)C(=O)C1C(=O)Nc2ccccc21` (centres undefined), the inhibition was -1.35% (inactive).

In the case of `CCCS(=O)(=O)Nc1cccc(-c2nc3cccnc3s2)c1`, the inhibition is 3.55% (inactive).

`Nc1c(C(=O)c2ccc(F)cc2)oc2ccccc12`: the inhibition is 1.74% (inactive).

On to `CC/C(=N/NS(=O)(=O)c1ccc(Cl)cc1)c1ccc(O)cc1`, for which the inhibition is 2.54% (inactive).

Take `Cn1c(SCC(=O)N/N=C/C=C\c2ccco2)nc2ccccc21`: the inhibition is -4.83% (inactive).

`COc1cc(/C=C2\SC(c3ccc(C)cc3)=NC2=O)cc(OC)c1O`: the inhibition is 5.86% (inactive).
